Screening data as filed in PubChem BioAssay.
Most compounds without a hit are left out; they make up all but 7.7% or so of the library.
PD-1 reversal: activators reversing PD-1 mediated T-cell inhibition. primary human CD4 T cells, PD-L1 beads, CellTiter-Glo 96 h. activation, % (concentration not given with the values). 29,000 tested, under 10 active. AID 2316; call rule not given here
NOMO-1 viab: STK33 inhibitor candidate reducing NOMO-1 cell viability. NOMO-1 AML viability, CellTiter-Glo luminescence, 72 h. inhibition, % (no concentration beside the values). 7.5% of 37,000 active; in the data active = inhibition above about 80%; inconclusive = no clear call, values can overlap the other calls
Hedgehog inh: Sonic Hedgehog pathway inhibition; 2.1% of 22,000 active; inhibition, % (no concentration beside the values); Shh-LIGHT2 Gli-luciferase reporter, 30 h;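 active = mean inhibition across valid replicates above about 65%, limit read from the data; inconclusive = mean under the limit, yet half or more replicates past it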;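 also: pathway switched on by Shh-conditioned medium diluted 1 in 25 in low serum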
Of the large screens only hits and unclear results are named; the others gave an inactive call.

C=C(C)C(=O)OC1CC(CO)CCC/C(CO)=C\C2OC(=O)C(=C)C21 (configuration not stated)	Hedgehog inh 71 (no result: PD-1 reversal, NOMO-1 viab)
COc1cccc(NC(=O)C(C)N(c2ccc(Cl)cc2)S(C)(=O)=O)c1 (configuration not stated)	none (no result: Hedgehog inh)
COc1ccc(CN(C)C[C@H]2OCCCC[C@@H](C)Oc3ccc(NS(=O)(=O)c4ccc(C)cc4)cc3C(=O)N([C@H](C)CO)C[C@@H]2C)cc1	Hedgehog inh 65 (no result: PD-1 reversal)
CCOC(=O)c1c(-c2ccccc2)oc2ccc(O)c(CSCC(=O)Nc3ccccc3)c12	NOMO-1 viab 126 (no result: Hedgehog inh)
C[C@@H]1CCCCO[C@H](CN(C)Cc2ccc(C(F)(F)F)cc2)[C@@H](C)CN([C@H](C)CO)C(=O)c2cc(NC(=O)c3ccccc3)ccc2O1	none
C[C@@H]1CCCCO[C@H](CN(C)Cc2ccccc2)[C@@H](C)CN([C@H](C)CO)C(=O)c2cc(NC(=O)Nc3ccc(C(F)(F)F)cc3)ccc2O1	NOMO-1 viab 104 (no result: PD-1 reversal, Hedgehog inh)
C[C@H](CO)N1C[C@H](C)[C@@H](CN(C)C(=O)Nc2ccc(C(F)(F)F)cc2)Oc2ccc(NC(=O)Nc3ccccc3)cc2C1=O	none (no result: PD-1 reversal)
C=C1C(=O)O[C@@H]2/C=C(/CO[C@@H]3O[C@H](CO)[C@@H](O)[C@H](O)[C@H]3O)CC/C=C3\C[C@H](OC3=O)[C@@H]12	none
C[C@@H]1CN([C@@H](C)CO)C(=O)c2cccc(NC(=O)NC3CCCCC3)c2O[C@H]1CN(C)CC1CCCCC1	NOMO-1 viab 102
CCc1ccc(N=Cc2c(O)n(-c3ccccc3)c(=O)c3ccccc23)cc1	NOMO-1 viab 120
COc1ccc([N+](=O)[O-])cc1N(CC(=O)Nc1cc(Cl)ccc1Cl)S(C)(=O)=O	none (no result: PD-1 reversal, Hedgehog inh)
O=C(CSc1ncccn1)Nc1ccc(Cl)cc1	none (no result: Hedgehog inh)
O=C(Nc1ccc(I)cc1C(=O)NCc1ccco1)c1cccnc1	none (no result: Hedgehog inh)
COc1cccc(Oc2coc3cc(OCC(N)=O)ccc3c2=O)c1	none (no result: Hedgehog inh)
Cc1ccc(S(=O)(=O)Nc2ccc3c(c2)C(=O)N([C@@H](C)CO)C[C@@H](C)[C@@H](CN(C)Cc2ccc(C(F)(F)F)cc2)O3)cc1	NOMO-1 viab 98 (no result: Hedgehog inh)
C[C@@H]1CN([C@@H](C)CO)C(=O)c2cccc(NC(=O)NC3CCCCC3)c2O[C@H]1CN(C)CC1CC1	none (no result: PD-1 reversal)
C[C@@H]1CN([C@@H](C)CO)C(=O)c2cc(NC(=O)CCC(F)(F)F)ccc2O[C@@H]1CN(C)Cc1ccc(Cl)c(Cl)c1	NOMO-1 viab 93 (no result: Hedgehog inh)
COC(=O)C(C(CO)Cc1ccc(O)c(OC)c1)C(O)c1ccc(O)c(OC)c1 (configuration not stated)	NOMO-1 viab 108
O=C(c1ccco1)N1N=C2c3ccccc3CCC2C1c1ccc(F)cc1 (configuration not stated)	none
CCCn1c(=N)n(CC(O)c2ccccc2)c2ccccc21 (configuration not stated)	none
Cc1ccc(S(=O)(=O)Nc2ccc3c(c2)C(=O)N([C@H](C)CO)C[C@H](C)[C@H](CN(C)C(=O)Nc2ccc(C(F)(F)F)cc2)OCCCC[C@@H](C)O3)cc1	NOMO-1 viab 114
O=C(c1cccs1)n1nc(-c2ccc(Cl)cc2)nc1NCc1ccco1	none (no result: Hedgehog inh)
CCN(CC(=O)Nc1cc([N+](=O)[O-])ccc1C)S(=O)(=O)c1ccc(C)cc1	none (no result: Hedgehog inh)
CCOC(=O)c1cnc2cc(C(F)(F)F)ccc2c1N(C)Cc1ccccc1	Hedgehog inh inconclusive
C[C@@H]1CCCCO[C@H](CN(C)Cc2ccncc2)[C@@H](C)CN([C@H](C)CO)C(=O)c2cc(NS(=O)(=O)c3ccc(F)cc3)ccc2O1	none (no result: PD-1 reversal)
Cc1c(Cl)cccc1NC(=O)CNC(=O)c1ccc([N+](=O)[O-])cc1	none (no result: Hedgehog inh)
O=C(c1ccc(O)cc1)N1Cc2ccccc2NC1=S	none
CC1CCc2c(sc3ncnc(SCCOc4ccccc4)c23)C1 (configuration not stated)	none (no result: Hedgehog inh)
COc1cc(OC)c(NC(=O)CCCN2C(=O)c3ccccc3C2=O)cc1Cl	none (no result: Hedgehog inh)
CC(=O)Nc1cccc(NC(=O)c2cc(-c3ccccn3)nc3ccc(Br)cc23)c1	none (no result: PD-1 reversal, Hedgehog inh)
C=CCn1c(=O)c2c(C)c(C)sc2n2c(Nc3ccc(C(=O)OCC)cc3)nnc12	none
Cn1c(O)c(C=Nc2cccc(CO)c2)c2ccccc21	none
C=C1C(=O)O[C@@H]2C3=C(C)CC[C@]34O[C@@H](C[C@@H]4C)[C@H]12	NOMO-1 viab 114
CC1(C)CC[C@@]2(C(=O)O)C(C1)C1=CCC3[C@@]4(C)CC[C@H](O[C@@H]5O[C@H](C(=O)O)[C@@H](O[C@@H]6OC[C@@H](O)[C@H](O)[C@H]6O)[C@H](O)[C@H]5O)C(C)(C)C4CC[C@@]3(C)[C@]1(C)C[C@H]2O (some centres not stated)	none (no result: PD-1 reversal, NOMO-1 viab)
Cc1sc2nc(SCC(=O)O)n(-c3ccc(Cl)c(Cl)c3)c(=O)c2c1C	none (no result: Hedgehog inh)
CO[C@@H]1C=C[C@@]23c4cc5c(cc4CN(CC2O)[C@H]3C1)OCO5 (some centres not stated)	NOMO-1 viab 113, Hedgehog inh 88
C[C@@H]1CCCCO[C@H](CN(C)C(=O)CCCN(C)C)[C@@H](C)CN([C@H](C)CO)C(=O)c2cc(NC(=O)CCC(F)(F)F)ccc2O1	Hedgehog inh 77 (no result: PD-1 reversal)
C[C@H]1CN([C@@H](C)CO)C(=O)c2cccc(NS(=O)(=O)c3ccc(F)cc3)c2O[C@@H]1CN(C)Cc1ccc(-c2ccccc2)cc1	none
COC(=O)CNC(=O)c1cn(-c2ccccc2)nc1-c1ccccc1	none (no result: Hedgehog inh)
CCOC(=O)c1ccc(COc2ccc(-c3cnc4ccccc4n3)cc2)o1	none (no result: PD-1 reversal, Hedgehog inh)
CCN(CC)S(=O)(=O)c1ccc(Cl)c(C(=O)Oc2ccc(C)c(C)c2)c1	none
CCNC(=S)N1N=C2c3ccccc3CCC2C1c1ccc(F)cc1 (configuration not stated)	NOMO-1 viab 113 (no result: Hedgehog inh)
COc1cccc(NC(=O)c2cnccc2C(F)(F)F)c1	none
C[C@@H]1CCCCO[C@H](CN(C)Cc2ccccc2)[C@@H](C)CN([C@H](C)CO)C(=O)c2cc(NC(=O)Nc3ccc(F)cc3)ccc2O1	Hedgehog inh 67
O=C(COc1ccc2ccccc2c1)Nc1cccc(NC(=O)c2ccc(Cl)cc2Cl)c1	none (no result: Hedgehog inh)
O=C(CC1Sc2ncnn2C1=O)Nc1ccc(Cl)cc1 (configuration not stated)	NOMO-1 viab 107 (no result: PD-1 reversal, Hedgehog inh)
C[C@H]1CN([C@@H](C)CO)C(=O)c2cccc(NC(=O)NC3CCCCC3)c2O[C@H]1CN(C)Cc1ccccc1	none
Cc1cc(Br)ccc1NC(=O)Cn1nc(C)c([N+](=O)[O-])c1C	none (no result: PD-1 reversal, Hedgehog inh)
CC(C)NC(=O)Nc1cccc2c1O[C@H](CN(C)Cc1ccc(C(=O)Nc3ccccc3N)cc1)[C@H](C)CN([C@H](C)CO)C2=O	NOMO-1 viab 119 (no result: Hedgehog inh)
Cc1cc(NC(=O)NCCCN2CCN(C3CCCCC3)CC2)ccc1Cl	none (no result: Hedgehog inh)
Cc1ccc(C)c(S(=O)(=O)NCC(=O)Nc2ccc(F)c(Cl)c2)c1	none (no result: PD-1 reversal, Hedgehog inh)
CC(C)[C@@H]1CC[C@@]2(C)CCC[C@@](C)(O)[C@@H]2[C@H]1OC(=O)/C=C/c1ccccc1	none
C[C@@H]1CCCCO[C@@H](CN(C)C(=O)Nc2ccc(C(F)(F)F)cc2)[C@@H](C)CN([C@H](C)CO)C(=O)c2cc(NC(=O)Nc3ccc4c(c3)OCO4)ccc2O1	none (no result: Hedgehog inh)
CN(CC(=O)Nc1cccnc1)S(=O)(=O)c1ccc2ccccc2c1	none (no result: Hedgehog inh)
C[C@@H]1CN([C@H](C)CO)C(=O)Cc2cc(NC(=O)Nc3ccc(C(F)(F)F)cc3)ccc2O[C@H]1CN(C)S(=O)(=O)c1cn(C)cn1	Hedgehog inh inconclusive
